An excerpt weighted towards active compounds, which were near 2.3% of everything screened.
PDI turbidity – PDI (human) enzyme inhibition; P07237; PDI insulin aggregation turbidity, A650, 90 min; inhibition, % at 10 µM; hit rate 0.052% among 350,000; AID 588391;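 active = mean inhibition across replicates of 30% or more, whatever share of single replicates reach that level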
Target sequence (P07237 whole entry, looked up): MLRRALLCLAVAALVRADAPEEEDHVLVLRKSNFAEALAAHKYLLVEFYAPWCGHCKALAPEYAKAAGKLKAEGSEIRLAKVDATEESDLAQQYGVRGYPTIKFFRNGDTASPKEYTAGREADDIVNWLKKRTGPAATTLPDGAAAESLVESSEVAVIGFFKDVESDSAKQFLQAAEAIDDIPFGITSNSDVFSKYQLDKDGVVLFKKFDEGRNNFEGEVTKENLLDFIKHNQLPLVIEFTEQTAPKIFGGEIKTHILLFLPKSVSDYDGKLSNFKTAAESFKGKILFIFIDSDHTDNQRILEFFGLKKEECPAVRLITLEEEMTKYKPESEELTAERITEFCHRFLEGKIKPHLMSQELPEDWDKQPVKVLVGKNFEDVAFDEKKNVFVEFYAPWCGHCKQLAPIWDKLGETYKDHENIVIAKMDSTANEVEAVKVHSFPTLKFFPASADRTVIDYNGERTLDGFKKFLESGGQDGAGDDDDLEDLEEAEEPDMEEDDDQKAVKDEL
ERp5 block – ERp5 (human) disulfide isomerase inhibition. Q15084. ERp5 insulin aggregation, absorbance 650 nm, 90 min. inhibition, % at 9.99 µM. hit rate 0.05% among 350,000;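 active = mean replicate inhibition above about 25%, with every replicate also reaching it, limit read from the data, passing the limit was not always enough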
SIRT5 block – inhibitors of human sirtuin-5 desuccinylase | inhibition, % at 15 µM | hit rate 1.1% among 330,000 | Purified SirT5, succinyl-peptide AMC, trypsin-coupled fluorescence | Q9NXA8; in the data active = inhibition above about 15%
DENV2 CPE rescue – protects cells from dengue virus 2 cytopathic effect. DENV2-infected cells, cytopathic effect rescue, plate reader. CPE inhibition, % at 9.99 µM. hit rate 1.7% among 350,000. AID 651640; in the data active = CPE inhibition above about 20%, passing the limit was not always enough; tested in BHK-21 cells;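 note: 0% = median of neutral control wells and 100% = median of positive control wells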
Rtt109 Vps75 – inhibitors of Candida albicans Rtt109/Vps75 histone acetyltransferase; Q5AAJ8; purified Rtt109/Vps75, ThioGlo CoA-SH fluorescence, 4 h; inhibition, % at 34.9 µM; hit rate 0.16% among 330,000; AID 540336;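 active = inhibition of at least 50% in every replicate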
Numbers without * were called inactive; . = no result shown.

SMILES	PDI turbidity	ERp5 block	SIRT5 block	DENV2 CPE rescue	Rtt109 Vps75
C/C=C/c1ccc([C@H]2[C@@H](CNCC)N(c3nc(C)c(C)s3)[C@H]2CO)cc1	.	-3	-3	4	.
CCOC(=O)[C@@H]1[C@H]2COc3cc(OC)ccc3[C@H]2N2C(=O)N(c3cccc(F)c3)C(=O)[C@]12C	-2	-1	.	104*	2
CO[C@H]1CN(C)C(=O)c2cc(NS(=O)(=O)c3ccccc3)ccc2OC[C@H](C)N(C)C[C@H]1C	.	2	1	27*	.
C[C@@H]1CN([C@H](C)CO)C(=O)c2cc(C#CC3(O)CCCC3)cnc2O[C@@H]1CN(C)Cc1cccnc1	.	2	1	25*	.
COc1ccccc1NC(=O)N1[C@H](C#N)[C@@H](c2ccccc2)[C@@H]1CO	.	0	-1	4	.
CNC[C@H]1Oc2ccc(NS(=O)(=O)c3ccc(F)cc3)cc2CC(=O)N([C@H](C)CO)C[C@@H]1C	.	-4	1	12	.
O=S(=O)(c1ccc(F)cc1)N1CCCCN2[C@H](CO)[C@H](c3ccc(C#CC4CCCC4)cc3)[C@@H]2C1	.	1	23*	-6	.
O=C(C1CCCC1)N1C[C@@H]2[C@H](c3ccccc31)[C@H](CO)N2C(=O)Cc1ccccn1	.	2	0	0	.
O=C(c1ccco1)N1CCN(C2c3ccccc3-c3ccccc32)CC1	2	-3	-1	54*	4
C/C=C/c1cnc2c(c1)C(=O)N([C@H](C)CO)C[C@H](C)[C@H](CN(C)S(=O)(=O)c1ccc(OC)cc1)O2	.	0	-2	-1	.
C[C@H](CO)N1C[C@H](C)[C@H](CN(C)C(=O)Nc2ccc(F)cc2)Oc2c(NC(=O)Nc3cccc4ccccc34)cccc2C1=O	.	4	2	42*	.
C[C@@H]1CN([C@H](C)CO)S(=O)(=O)c2ccc(-c3ccc(F)cc3)cc2O[C@@H]1CN(C)CC1CC1	.	27*	-2	13	.
Cc1ccc(S(=O)(=O)N(CC(O)CN2CCOCC2)c2cccc([N+](=O)[O-])c2)cc1 (configuration not stated)	-1	27*	-6	18	-14
O=C(C[C@H]1CC[C@H]2[C@@H](COC[C@H](O)CN2C(=O)c2ccncc2)O1)NC1Cc2ccccc2C1	.	3	-3	-9	.
CC(C)CC#Cc1ccc2c(c1)O[C@@H](CN(C)C(=O)c1ccccn1)[C@@H](C)CN([C@@H](C)CO)S2(=O)=O	.	45*	9	-6	.
C[C@@H]1CCCCO[C@H](CN(C)C(=O)CCCN(C)C)[C@@H](C)CN([C@@H](C)CO)C(=O)c2cc(NC(=O)NC3CCCCC3)ccc2O1	.	-3	-5	0	.
Cc1cc(C2C(=O)c3ccccc3C2=O)c(C)c(C)c1C	-9	-3	19*	12	9
C[C@H](CO)N1C[C@H](C)[C@@H](CN(C)S(=O)(=O)c2cccc(F)c2)Oc2ncc(C#CC3CCCCC3)cc2C1=O	.	3	30*	8	.
CNC[C@@H]1Oc2c(NC(=O)c3nc4ccccc4s3)cccc2C(=O)N([C@H](C)CO)C[C@@H]1C	.	-1	-2	-2	.
COc1cccc(-c2cnc3c(c2)C(=O)N([C@@H](C)CO)C[C@H](C)[C@@H](CN(C)Cc2ccc(C(=O)O)cc2)O3)c1	.	2	-3	-5	.
O=C1C(Cl)=C(N2CCCC2)C(=O)N1c1ccc(F)cc1	12	-9	-2	10	1
C[C@H](CO)N1C[C@H](C)[C@@H](CN(C)C(=O)Cc2ccccc2)OCCCC[C@H](C)Oc2ccc(NS(=O)(=O)c3ccccc3)cc2C1=O	.	0	3	-7	.
COc1ccc(C2c3ccc(O)cc3Oc3ncn(CC(C)C)c(=N)c32)cc1 (configuration not stated)	8	4	-3	0	-3
C/C=C/c1cnc2c(c1)C(=O)N([C@@H](C)CO)C[C@H](C)[C@@H](CN(C)C(=O)Nc1ccc(F)cc1)O2	.	6	16*	-5	.
C/C(=N\OCC(=O)Nc1ccc(OC(F)(F)F)cc1)c1ccc2c(c1)OCCO2	2	6	1	108*	2
COc1ccccc1-c1csc(C(C)(O)c2cccc(F)c2)n1 (configuration not stated)	6	5	.	6	.
CCCNC(=O)[C@H]1[C@H](CO)[C@H]2Cn3c(ccc(-c4ccccc4)c3=O)[C@@H]1N2C(=O)CC	.	6	-30	3	.
CCCN(C)C[C@H]1OCCCC[C@H](C)Oc2ccc(N(C)C)cc2C(=O)N([C@H](C)CO)C[C@H]1C	.	1	5	8	.
CN1c2ccc(-c3ccccc3)cc2[C@H]2[C@H](CCN2S(=O)(=O)c2ccccc2F)[C@@H]1CO	.	-3	5	-15	.
Cn1c(N)c(C(=O)N/N=C/c2ccccc2)sc1=S	-5	3	1	-6	3

Screening results deposited in PubChem BioAssay by Broad Institute.
